# According to PubChem BioAssay (EPA / NIEHS):
# Several values for one entry are separate records, joined by “and”; a condition that tells them apart may be missing. Identical values can stand only once. A structure can be active in one record and inactive in another. Activity calls are given as the source filed them. The calls were made as follows: active = hit-call score of the fitted dose curve at least 0.9, where 1 is the maximum; inactive = score below 0.9.
# Experiments:
# [1] = BSK_hDFCGF_SRB: Viability Assessment in the BioMAP Diversity Plus: hDFCGF Assay (AID 2283061); conditions: primary human foreskin fibroblasts;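 also: cells exposed to compound for 24 h before the read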
# Procedure, shortened: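 Primary human foreskin fibroblasts; 24 h post-dose; fixed 10% TCA, stained 0.1% SRB, A560 read; total protein as overt cytotoxicity measure; curves fit bidirectionally vs DMSO control.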
# [2] = read-out: TIMP metallopeptidase inhibitor 1 (TIMP1), TIMP1 (gene 7076); experiment: BSK_hDFCGF_TIMP1: BioMAP Diversity Plus: hDFCGF Assay for TIMP metallopeptidase inhibitor 1 (TIMP1) Biomarker Activity (AID 2283062); conditions: primary human foreskin fibroblasts; actives raise or lower the signal
# Procedure, shortened: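 ELISA readout of TIMP-1 from human dermal foreskin fibroblast cultures 24 h post-dosing. Curves were fitted in both directions against DMSO baseline, with SRB total-protein staining in parallel cultures as a cytotoxicity check.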
# [3] = read-out: Monokine induced gamma interferon (MIG), CXCL9 (gene 4283); experiment: BSK_hDFCGF_MIG: BioMAP Diversity Plus: hDFCGF Assay for Monokine induced gamma interferon (MIG) Biomarker Activity (AID 2283063); conditions: primary human foreskin fibroblasts; actives raise or lower the signal
# Procedure, shortened: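 Fibroblasts (human foreskin, primary) dosed, 24 h, MIG by ELISA; fit bidirectional vs DMSO.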
# [4] = read-out: Matrix Metallopeptidase 1 (MMP1), MMP1 (gene 4312); experiment: BSK_hDFCGF_MMP1: BioMAP Diversity Plus: hDFCGF Assay for Matrix Metallopeptidase 1 (MMP1) Biomarker Activity (AID 2283064); conditions: primary human foreskin fibroblasts; actives raise or lower the signal
# Procedure, shortened: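 hDFCGF primary fibroblasts (human foreskin); chemical added; 24 h; MMP1 by ELISA; bidirectional fit vs DMSO.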
# [5] = read-out: Vascular cell adhesion molecule 1 (VCAM1), VCAM1 (gene 7412); experiment: BSK_hDFCGF_VCAM1: BioMAP Diversity Plus: hDFCGF Assay for Vascular cell adhesion molecule 1 (VCAM1) Biomarker Activity (AID 2283065); conditions: primary human foreskin fibroblasts; actives raise or lower the signal;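 as to AC50: VCAM-1 protein level quantified by ELISA after 24 h chemical exposure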
# Procedure, shortened: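 ELISA read-out of VCAM-1 on human skin fibroblasts, 24 h post-dose; gain or loss of signal fitted bidirectionally against DMSO baseline.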
# [6] = read-out: Interferon-gamma inducible Protein 10 (IP10), CXCL10 (gene 3627); experiment: BSK_KF3CT_IP10: BioMAP Diversity Plus: KF3CT Assay for Interferon-gamma inducible Protein 10 (IP10) Biomarker Activity (AID 2283068); conditions: primary human keratinocytes with fibroblasts; actives raise or lower the signal
# Procedure, shortened: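 Signal is secreted/surface IP-10 by ELISA in a human primary skin co-culture of keratinocytes and foreskin fibroblasts, taken 24 h post-dosing; DMSO served as negative control.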
# [7] = BSK_KF3CT_SRB: Viability Assessment in the BioMAP Diversity Plus: KF3CT Assay (AID 2283069); conditions: primary human keratinocytes with fibroblasts;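 also: total protein by sulforhodamine B staining as a cytotoxicity measure; read 24 h after compound addition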
# Procedure, shortened: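 Keratinocytes co-cultured with foreskin fibroblasts (human primary); chemical added, 24 h; fix 10% TCA, stain 0.1% SRB, A560. Bidirectional fit vs DMSO.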
# [8] = read-out: Interleukin-1 alpha (IL1a), IL1A (gene 3552); experiment: BSK_KF3CT_IL1a: BioMAP Diversity Plus: KF3CT Assay for Interleukin-1 alpha (IL1a) Biomarker Activity (AID 2283070); conditions: primary human keratinocytes with fibroblasts; actives raise or lower the signal
# Procedure, shortened: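 Chemicals were dosed onto co-cultured human keratinocytes and foreskin fibroblasts, IL-1a was quantified by ELISA at 24 h, and activity was fitted in both directions relative to DMSO controls.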
# [9] = read-out: TIMP metallopeptidase inhibitor 2 (TIMP2), TIMP2 (gene 7077); experiment: BSK_KF3CT_TIMP2: BioMAP Diversity Plus: KF3CT Assay for TIMP metallopeptidase inhibitor 2 (TIMP2) Biomarker Activity (AID 2283071); conditions: primary human keratinocytes with fibroblasts; actives raise or lower the signal
# Procedure, shortened: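 Human primary keratinocyte/foreskin fibroblast co-culture dosed with chemical and sampled at 24 h. TIMP-2 levels quantified by ELISA; bidirectional fitting against DMSO negative control as baseline.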
# [10] = read-out: Transforming growth factor beta 1 (TGFb1), TGFB1 (gene 7040); experiment: BSK_KF3CT_TGFb1: BioMAP Diversity Plus: KF3CT Assay for Transforming growth factor beta 1 (TGFb1) Biomarker Activity (AID 2283072); conditions: primary human keratinocytes with fibroblasts; actives raise or lower the signal
# Procedure, shortened: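 Human keratinocyte plus foreskin fibroblast primary co-culture, dosed with chemical for 24 h. TGF-b1 quantified by ELISA. Activity fitted bidirectionally against DMSO negative control as baseline.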
# [11] = read-out: C-C motif chemokine 2 (Homo sapiens) (UniProt P13500); experiment: BSK_KF3CT_MCP1: BioMAP Diversity Plus: KF3CT Assay for Monocyte Chemoattractant Protein 1 (MCP1/CCL2) Biomarker Activity (AID 2283073); conditions: primary human keratinocytes with fibroblasts; actives raise or lower the signal
# Procedure, shortened: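 KF3CT skin co-culture (keratinocytes/foreskin fibroblasts), 24 h post-dose; MCP-1 by ELISA; gain/loss of signal fit bidirectionally vs DMSO baseline.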
# [12] = read-out: Matrix Metallopeptidase 9 (MMP9), MMP9 (gene 4318); experiment: BSK_KF3CT_MMP9: BioMAP Diversity Plus: KF3CT Assay for Matrix Metallopeptidase 9 (MMP9) Biomarker Activity (AID 2283074); conditions: primary human keratinocytes with fibroblasts; actives raise or lower the signal;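 as to AC50: MMP9 protein level quantified by ELISA in the co-culture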
# Procedure, shortened: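 Human keratinocyte/foreskin fibroblast co-culture; compound added; 24 h; MMP-9 by ELISA; bidirectional fit vs DMSO baseline.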
# [13] = read-out: urokinase plasminogen activator (uPA), PLAU (gene 5328); experiment: BSK_KF3CT_uPA: BioMAP Diversity Plus: KF3CT Assay for urokinase plasminogen activator (uPA) Biomarker Activity (AID 2283075); conditions: primary human keratinocytes with fibroblasts; actives raise or lower the signal
# Procedure, shortened: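 ELISA readout of uPA, analyzed for signal gain or loss relative to DMSO, from a human primary keratinocyte–foreskin fibroblast co-culture measured 24 h after chemical treatment.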
# CD40, CD40 (gene 958) = experiment: BSK_LPS_CD40: BioMAP Diversity Plus: LPS Assay for CD40 Biomarker Activity (AID 2283076); conditions: primary human HUVEC with PBMC; actives raise or lower the signal
# Procedure, shortened: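 ELISA readout of CD40 in HUVEC/PBMC co-culture (BSK_LPS system), 24 h post-dosing; bidirectional curve fit, DMSO baseline; parallel SRB total-protein staining for cytotoxicity.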
# [14] = read-out: E-selectin (Homo sapiens) (UniProt P16581); experiment: BSK_LPS_Eselectin: BioMAP Diversity Plus: LPS Assay for Eselectin Biomarker Activity (AID 2283077); conditions: primary human HUVEC with PBMC; actives raise or lower the signal
# Procedure, shortened: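 ELISA readout of E-selectin, 24 h post-dose, HUVEC + PBMC co-culture (LPS system). Gain or loss of signal vs DMSO baseline, bidirectional fit.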
# [15] = read-out: Interleukin-8 (IL8), CXCL8 (gene 3576); experiment: BSK_LPS_IL8: BioMAP Diversity Plus: LPS Assay for Interleukin-8 (IL8) Biomarker Activity (AID 2283078); conditions: primary human HUVEC with PBMC; actives raise or lower the signal
# Procedure, shortened: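 HUVEC + PBMC co-culture, LPS-activated; test chemicals dosed, IL-8 read by ELISA at 24 h. Bidirectional curve fit vs DMSO baseline (gain or loss of signal).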
# [16] = BSK_LPS_SRB: Viability Assessment in the BioMAP Diversity Plus: LPS Assay (AID 2283079); conditions: primary human HUVEC with PBMC;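 also: total protein by sulforhodamine B absorbance as a cytotoxicity measure; measured one day after compound addition; fitted in both directions against DMSO so loss or gain of signal counts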
# Procedure, shortened: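 HUVEC + PBMC co-culture, LPS-stimulated; compound 24 h. 10% TCA fix, 0.1% SRB stain, A560. Bidirectional fit vs DMSO.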
# [17] = read-out: Interleukin-1 alpha (IL1a), IL1A (gene 3552); experiment: BSK_LPS_IL1a: BioMAP Diversity Plus: LPS Assay for Interleukin-1 alpha (IL1a) Biomarker Activity (AID 2283080); conditions: primary human HUVEC with PBMC; actives raise or lower the signal
# Procedure, shortened: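 HUVEC/PBMC co-culture, LPS system; 24 h after dosing; IL-1a by ELISA; gain or loss of signal fitted bidirectionally vs DMSO baseline.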
# Chain of E-selectin (Homo sapiens) (P16581 whole entry, looked up): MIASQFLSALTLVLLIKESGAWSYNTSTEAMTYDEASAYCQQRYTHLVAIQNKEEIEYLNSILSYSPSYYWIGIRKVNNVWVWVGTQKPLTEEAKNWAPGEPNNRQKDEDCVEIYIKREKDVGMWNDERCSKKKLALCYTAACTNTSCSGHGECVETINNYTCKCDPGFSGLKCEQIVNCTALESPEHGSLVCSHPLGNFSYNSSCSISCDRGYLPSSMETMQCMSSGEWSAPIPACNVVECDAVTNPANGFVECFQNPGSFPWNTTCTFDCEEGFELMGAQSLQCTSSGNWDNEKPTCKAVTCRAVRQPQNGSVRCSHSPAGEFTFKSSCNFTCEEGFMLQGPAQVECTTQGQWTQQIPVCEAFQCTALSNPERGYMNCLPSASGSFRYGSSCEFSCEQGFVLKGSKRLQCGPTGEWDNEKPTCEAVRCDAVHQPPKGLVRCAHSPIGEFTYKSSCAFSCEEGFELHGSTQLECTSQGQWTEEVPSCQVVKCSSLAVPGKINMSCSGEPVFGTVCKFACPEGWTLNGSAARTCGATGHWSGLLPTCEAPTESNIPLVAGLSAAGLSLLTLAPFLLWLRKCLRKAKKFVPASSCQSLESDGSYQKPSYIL
structure (smiles),measurement,setting,value
CN(C)N=O,outcome,[1],inactive
same,outcome,[2],inactive
same,outcome,[3],inactive
same,outcome,[4],inactive
same,outcome,[5],inactive
same,outcome,[6],inactive
same,outcome,[7],inactive
same,outcome,[8],inactive
same,outcome,[9],inactive
same,outcome,[10],inactive
same,outcome,[11],inactive
same,outcome,[12],inactive
same,outcome,[13],inactive
same,outcome,"CD40, CD40 (gene 958)",inactive
same,outcome,[14],inactive
same,outcome,[15],inactive
same,outcome,[16],inactive
same,outcome,[17],inactive
C=CC(=O)OCCCCCC(C)C,outcome,[1],inactive
same,outcome,[2],inactive
same,outcome,[3],inactive
same,outcome,[4],inactive
same,outcome,[5],inactive
same,outcome,[6],inactive
same,outcome,[7],inactive
same,outcome,[8],inactive
same,outcome,[9],inactive
same,outcome,[10],inactive
same,outcome,[11],inactive
same,outcome,[12],inactive
same,outcome,[13],inactive
same,outcome,"CD40, CD40 (gene 958)",inactive
same,outcome,[14],inactive
same,outcome,[15],inactive
same,outcome,[16],inactive
same,outcome,[17],inactive
O=C(O)C(F)(F)C(F)(F)C(F)(F)C(F)(F)C(F)(F)C(F)(F)F,outcome,[1],inactive
same,outcome,[2],inactive
same,outcome,[3],inactive
same,outcome,[4],inactive
same,outcome,[5],inactive
same,outcome,[6],inactive
same,outcome,[7],inactive
same,outcome,[8],inactive
same,outcome,[9],inactive
same,outcome,[10],inactive
same,outcome,[11],inactive
same,outcome,[12],inactive
same,outcome,[13],inactive
same,outcome,"CD40, CD40 (gene 958)",inactive
same,outcome,[14],inactive
same,AC50,[15],14.6 µM (active) and 30 µM (active)
same,outcome,[15],inactive
same,outcome,[16],inactive
same,outcome,[17],inactive
COP(=S)(OC)Oc1ccc(Sc2ccc(OP(=S)(OC)OC)cc2)cc1,outcome,[1],inactive
same,outcome,[2],inactive
same,outcome,[3],inactive
same,outcome,[4],inactive
same,outcome,[5],inactive
same,AC50,[6],20 µM (active)
same,outcome,[7],inactive
same,outcome,[8],inactive
same,outcome,[9],inactive
same,outcome,[10],inactive
same,outcome,[11],inactive
same,AC50,[12],10.4 µM (active)
same,outcome,[13],inactive
same,AC50,"CD40, CD40 (gene 958)",20 µM (active)
same,outcome,[14],inactive
same,AC50,[15],3.97 µM (active)
same,AC50,[16],13.7 µM (active)
same,AC50,[17],31 µM (active)
CCC(C)(C)c1ccc(O)c(C(C)(C)CC)c1,AC50,[1],11.3 µM (active)
same,AC50,[2],8.53 µM (active)
same,AC50,[3],8.09 µM (active)
same,AC50,[4],10.7 µM (active)
same,AC50,[5],9.33 µM (active)
same,AC50,[6],9.69 µM (active)
same,AC50,[7],7.84 µM (active)
same,AC50,[8],9.89 µM (active)
same,AC50,[9],9.47 µM (active)
same,AC50,[10],8.12 µM (active)
same,AC50,[11],10.6 µM (active)
same,AC50,[12],10.3 µM (active)
same,AC50,[13],7.77 µM (active)
same,AC50,"CD40, CD40 (gene 958)",13.6 µM (active)
same,AC50,[14],27 µM (active)
same,AC50,[15],28.1 µM (active)
same,AC50,[16],15 µM (active)
same,AC50,[17],14.3 µM (active)
